# Sampled rows, rich in hits. Any-hit rate of the full collection: about 19%.
# IL1B secr inh – inhibitors of inflammasome signaling (IL-1 beta secretion); THP-1 LPS/ATP IL-1B secretion, AlphaLISA, 16 h; active compounds read low; activity change, % at 57.5 µM; 4.7% of 360,000 active; AID 743279; in the data active means activity change below about -50%; inconclusive means mostly about -30% to -49%
#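 THP-1 cells pretreated 1 hr with compounds (up to 57.5 uM final), then stimulated with LPS (250 ng/mL final) plus ATP (1.25 mM final); secreted IL-1B measured by AlphaLISA after 16 hr, decreased signal indicating inhibition.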
# HT1080 IDH1KD tx – kills HT-1080 cells with IDH1 knockdown; HT-1080 IDH1 knockdown viability, ATP luminescence, 48 h; Potency, µM (titrated, usually from 46.1 µM), for the others: top-dose activity, negative = toxicity, hits mostly cytotoxic; 2% of 360,000 active; AID 686971;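 further: potency means the concentration at half of the fitted maximal effect; 0% = DMSO wells and -100% = cell-free medium wells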
#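 Using the IDH1-knockdown HT-1080 line run in the same batch and compound series as the NT line, viability after 48 h at 37 °C was determined by CellTiter-Glo luminescence and expressed as % activity.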
# HT1080NT lethal – kills 2HG-producing HT-1080-NT fibrosarcoma cells; HT-1080-NT fibrosarcoma viability, CellTiter-Glo ATP luminescence, 48 h; Potency, µM (series often up to 46.1 µM), for inactives: at the top dose activity, negative = less viability, hits mostly cytotoxic; 1.6% of 360,000 active;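 further: NT is the 2HG producing partner of a matched IDH1 knockdown line; potency means the concentration at half of the fitted maximal effect; 0% = DMSO-treated cells and -100% = media-only wells without cells; nearly all actives have a fitted effect of over 55% in size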
#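 750 cells/well, RPMI + 5% FBS; 2 h settle, compound pin-transfer, 48 h at 37 degrees C. CellTiter-Glo 10 min RT, luminescence. Normalized to DMSO and media-only wells.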
# uPA surface inh – inhibitors of cell surface uPA generation. Potency, µM (highest dose often 38.3 µM), without a hit: top-dose activity change, negative = inhibition, actives largely listed as inhibitors. AID 540303. 0.31% of 330,000 active. cell surface uPA generation assay, qHTS; active means well fitted inhibition curve with a large enough effect; inconclusive means small, poorly fitted or top-dose-only effect; inactive means no such curve, though single readings can be large or run the other way; tested in mouse RAW 264.7 cells; further: potency means the concentration at half of the fitted maximal effect; nearly all actives have a fitted effect of over 55% in size
# DT40 TDP1 CPT – DT40-hTDP1 cell growth loss with CPT | AID 686979 | chicken DT40 Tdp1-/-;hTDP1 cells + 20 nM CPT, ATP luminescence, 48 h | Potency, µM (highest dose often 46.2 µM), for the others: at the top dose activity change, negative = growth inhibition, actives largely listed as inhibitors | 12% of 420,000 active; further: potency means the concentration at half of the fitted maximal effect; nearly all actives have a fitted effect of over 55% in size
#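 Chicken DT40 Tdp1-/- cells stably complemented with human TDP1 were seeded at 400 cells/well in medium containing 20 nM camptothecin, exposed to pin-transferred compounds, and grown at 37 °C for at least 48 hr. Viability was read as ATP luminescence.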
# TDP1 cell noCPT – qHTS for Inhibitors of human tyrosyl-DNA phosphodiesterase 1 (TDP1): qHTS in cells in absence of CPT | DT40 Tdp1-/- hTDP1 cells, no CPT, ATP luminescence, 48 h | Potency, µM (doses to about 46.2 µM), for inactives: at the top dose activity change, negative = growth inhibition, most hits filed as inhibitors | 15% of 420,000 active; further: potency means the concentration at half of the fitted maximal effect; nearly all actives have a fitted effect of over 55% in size
#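 Camptothecin absent (DMSO only). Human TDP1-complemented DT40 knockout cells, 400 cells/well, 37 °C for minimum 48 hr; ATP measured via CellTiter-Glo, 30 min dark incubation, luminescence.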
# An asterisk follows results filed as active; ? = inconclusive; . = no result given; [ ] = remark or other dose. Unless noted, the call rests on the fitted dose curve; in most records, active means well fitted curve in the direction sought with a large enough effect; inconclusive means small, poorly fitted or top-dose-only effect, or another doubt; inactive means no such curve, though single readings can be large; an effect the other way counts as inactive or inconclusive. Unless noted, on the % scale 0 is the no-effect control and ±100 the full control effect.
SMILES,IL1B secr inh,HT1080 IDH1KD tx,HT1080NT lethal,uPA surface inh,DT40 TDP1 CPT,TDP1 cell noCPT
COc1ccc(N2C(=S)N(C(=O)c3ccccc3)C(=Nc3ccccc3)C2=Nc2ccccc2)cc1,-2.8,?,?,-12.4%,?,18.4µM*
CCOCCCN(C(=O)c1snc(C(N)=O)c1N)C(C(=O)NCCC(C)C)c1ccc(Cl)cc1 (stereo not drawn),-13.2,0.7%,-14.6%,-3.4%,-23.6%,?
CN(C)c1ccc(N=Nc2ccccc2C(=O)OCC(=O)NC2CCCC2)cc1,?,-5.5%,-14.8%,-5.0%,25.9µM*,?
Cc1cc(C(=O)N2CC(C)CC(C)C2)n(-c2ccccc2)n1 (stereo not drawn),-9.1,-3.4%,16.4%,0.1%,10.3µM*,8.2µM*
Cn1c(-c2ccc3ccccc3n2)nc2cnccc21,0.0,-2.3%,-4.0%,-20.1%,18.4µM*,14.6µM*
C=C(C)CN=C1NN=C(c2cc(C)n(-c3ccc(C)cc3)c2C)CS1,20.9,-25.4%,-9.6%,-2.0%,14.6µM*,11.6µM*
CC(C)(C)OC(=O)N(Cc1ccccc1)Cc1ccccc1OCc1cccc(NC(=O)C2CC2)c1,0.0,?,-9.2%,5.6%,?,?
CCCCN(C(C)=O)c1c(CC)nc2ccc(C(=O)NCCCN(C)C)cn12,-4.5,-3.7%,-2.9%,.,?,?
CC1CCN(CCCNC(=O)c2n[nH]c(=O)c3ccccc23)CC1,-3.7,1.8%,1.8%,0.5%,?,2.8%
COc1ccc(-c2ccc3c(c2)S(=O)(=O)c2cccc(C(=O)NC[C@@H]4CCCO4)c2C3=O)cc1OC,4.3,-15.3%,2.4%,-7.2%,?,?
O=C(Nc1nc2ccc(F)cc2s1)c1nc(S(=O)(=O)Cc2ccccc2)ncc1Cl,.,.,.,.,2.31µM*,2.31µM*
CCOC(=O)C1=C(CSc2nc(C)cc(C)c2C#N)OC(N)=C(C#N)C1c1ccccc1 (stereo not drawn),11.8,17.2%,11.9%,-0.9%,?,23.1µM*
Fc1ccc(-n2nnnc2-c2cnc(-c3cccs3)nc2C(F)(F)F)cc1,-80.5*,?,-10.8%,-8.0%,6.51µM*,4.61µM*
CC(=O)Nc1cccc(-c2ccnc3c2CC(C)(C(=O)NCCC(F)(F)F)O3)c1 (stereo not drawn),80.2,?,?,.,3.66µM*,4.11µM*
Cc1c(C(=O)O)oc2c1-c1nn(Cc3ccccc3Cl)cc1CC2,.,.,.,.,5.9%,?
CC(C)(C)c1ccc(S(=O)(=O)/C=C\C#N)cc1,.,.,.,.,0.473µM*,0.531µM*
O=C(COc1ccc(Br)cc1)Nc1cc(S(=O)(=O)N2CCCCC2)ccc1N1CCCCC1,2.0,13.5%,12.8%,13.3%,?,?
Cc1ccc(C(=O)NCCCN2CCOCC2)c(Cl)c1,-1.3,7.3%,3.7%,2.6%,-30.0%,0.0%
Brc1ccc(CN2CCN(c3ccccn3)CC2)s1,-82.7*,-5.1%,-0.2%,-5.4%,-8.6%,-19.5%
CC(C)n1nc(C(=O)Nc2cccc(S(=O)(=O)N3CCCCC3)c2)c2ccccc2c1=O,0.0,-14.4%,-18.6%,-3.1%,13µM*,-28.2%
O=C(Nc1sc2c(c1C(=O)NCc1cccnc1)CCCC2)c1ccco1,-68.0*,-12.3%,-23.0%,.,-22.8%,-20.9%
CC(C)Oc1ccc(C(=O)N2CCC(c3nc4ccccc4o3)CC2)cc1,.,.,.,.,?,18.4µM*
CC(C)(C)NC(=O)c1ccc(NC(=O)CSc2ccccc2)cc1,20.6,-10.3%,-5.9%,18.5%,-20.7%,-20.2%
Cn1c(Oc2ccc(Cl)cc2)c(C=O)c2ccccc21,-94.8*,?,?,-9.6%,?,25.9µM*
OCCN1CCN(C2CCC(c3ccc(F)cc3)c3ccc(F)cc32)CC1 (stereo not drawn),-75.7*,23.1µM*,18.4µM*,2.3%,?,8.2µM*
SMILES,IL1B secr inh,HT1080 IDH1KD tx,HT1080NT lethal,uPA surface inh,DT40 TDP1 CPT,TDP1 cell noCPT
Cn1c(=O)c2c(ncn2CC(COCc2ccccc2)OCc2ccccc2)n(C)c1=O (stereo not drawn),0.0,0.8%,-1.3%,5.8%,?,?
O=C(COC(=O)CC1CC2CCC1C2)Nc1cccc(S(=O)(=O)NC2=NCCCCC2)c1 (stereo not drawn),-5.5,-3.2%,4.3%,-0.1%,?,29.1µM*
Cc1cccc(C)c1NC(=O)C1(C)CN(S(C)(=O)=O)CC(=O)N1Cc1ccco1 (stereo not drawn),0.9,22.7%,3.9%,.,?,9.7%
C=CCc1cccc(/C=N/NC(=O)CCCNc2ccc(C)cc2)c1O,37.0,?,?,-4.6%,-87.7%,20.6µM*
CN(C)C(CNC(=O)c1cccc(C(F)(F)F)c1)c1ccco1 (stereo not drawn),18.4,-1.8%,-0.3%,1.2%,-5.2%,-15.3%
S=C(NC1CCCCC1)NC1CC2CCC(C1)N2Cc1ccccc1 (stereo not drawn),-3.0,-9.4%,1.0%,-1.6%,?,18.4µM*
Cc1ccc(NS(=O)(=O)c2cccc(C(=O)NC3CC3)c2)c(C)c1,-29.7,-2.2%,0.9%,-12.1%,-20.4%,-13.5%
C[C@@H]1CN([C@@H](C)CO)C(=O)Cc2cc(NC(=O)Nc3ccc(C(F)(F)F)cc3)ccc2O[C@@H]1CN(C)S(=O)(=O)c1ccc(Cl)cc1,?,23.1µM*,?,?,?,14.6µM*
CCN(CC)C(=O)Cn1c(=O)n(CCCCCC(=O)NCc2ccc3c(c2)OCO3)c(=O)c2sccc21,.,.,.,.,?,-29.9%
CC(C)C(C)/C=C/C(C)C1CCC2C3=CCC4CC(=O)CC[C@@]4(C)C3CC[C@]21C (stereo partly drawn),.,.,.,.,3.3%,-16.6%
CCCn1cc(S(=O)(=O)c2ccc(C)c(C)c2)c(=O)c2cc(F)c(N3CCC(C)CC3)cc21,.,.,.,.,5.1%,-23.4%
